These results are taken from PubChem BioAssay.

For orientation: inhibition means the relative decrease from the control value, in per cent. By viability is commonly meant the share of living cells, or the viability signal relative to a control. Usually remaining activity stands for the signal under treatment as a percentage of the control signal. Usually AC50 stands for the concentration at which the activity in the assay is half-maximal. The term IC50 denotes the concentration that inhibits the measured activity by half.

Experiment [1] is described as follows: blockers of polyQ-driven CASP3 activation – cell-based (AID 1583). To be noted: polyglutamine-induced caspase-3 activation, cell assay; stronger effect = higher value;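 tested at 10 µM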.
The nature of experiment [2]: yeast 75Q aggregation reduction – 75Q-TubU reporter (AID 1593). The settings on record: Yeast 75Q polyglutamine aggregation reporter.
Experiment [3] is described as follows: blockers of cytochrome c efflux from mitochondria – biochemical, purified mitochondria (AID 1603).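 Also: mouse liver mitochondria challenged with calcium chloride; signal normalized to the plate average as 100%.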 To be noted: stronger effect = lower value.
The nature of experiment [4]: P. berghei load reduction in hepatocytes – cell-based, HepG2, luciferase luminescence, HepG2 viability, primary screen (AID 624349; in the data active = parasite load remaining mostly below about 12%, no sharp cut-off; inactive = mostly above about 10%;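 also: 100% = mean of DMSO negative control wells on the same plate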). The settings on record: P. berghei liver stage in HepG2, luciferase luminescence, concentration not given here; parasite load remaining: stronger effect = lower value; viability: measured here: HepG2 viability without parasites.
Experiment [5] in a line: EMT-state selective cytotoxicity in co-culture – imaging, PC-3E GFP, TEM4-18 mCherry, primary screen (AID 1345086).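 As to all read-outs here: cells exposed to compound for 72 h before imaging.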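 As to red/green cell ratio (normalised): normalised mesenchymal count divided by normalised epithelial count so high means epithelial killing.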 To be noted: PC-3E GFP / TEM4-18 mCherry co-culture, imaging cell counts, at 1 µM; for red/green cell ratio (normalised): actives lie on both sides, counts scaled to control wells, 1 = unselective.
Experiment [6] concerns the target Mitogen-activated protein kinase 7 (Homo sapiens) (UniProt Q13164). Description: Gal4-ERK5 driven luciferase induction – cell-based, HTS, primary screen (AID 1508626;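 active = luciferase signal above three times the same-plate solvent-only control wells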;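 also: luciferase driven by Gal4-ERK5 fusion binding five Gal4 sites before minimal TATA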). To be noted: HeLa Gal4-ERK5 transactivation, 18 h, at 5 µM, stronger effect = higher value.
Experiment [7] concerns Aerobactin synthetase IucA (Klebsiella pneumoniae). Description: inhibition of K. pneumoniae IucA enzyme – biochemical, Tocris library, absorbance (AID 1345561; call rule not given here;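 also: 100% = enzyme without compound and 0% = no enzyme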). The settings on record: purified IucA enzyme assay, absorbance (OD) read-out; stronger effect = lower value;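 tested at 8 µM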.
A short description of experiment [8]: viability loss in pontine glioma line – cell-based, SU-DIPG-XVII, MIPE5.0, CellTiter-Glo, qHTS, dose response (AID 1347060; cut-off not given, nearly all actives have AC50 up to about 26 µM;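 also: cells exposed to compound for 48 hours before viability readout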). The settings on record: CellTiter-Glo ATP luminescence. In general terms: ATP-based viability assays read luminescence as a measure of living cells.
A short description of experiment [9]: viability loss in pontine glioma line – cell-based, SU-DIPG-XIII, MIPE4.0, CellTiter-Glo, qHTS, dose response (AID 1347061; cut-off not given, nearly all actives have AC50 up to about 37 µM;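 also: cells exposed to compound for 48 hours before readout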). The settings on record: CellTiter-Glo ATP luminescence.
Experiment [10] is described as follows: viability loss in pontine glioma line – cell-based, JHH-DIPG-1, MIPE4.0, CellTiter-Glo, qHTS, dose response (AID 1347062; cut-off not given, nearly all actives have AC50 up to about 27 µM;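 also: cells exposed to compound for two days before readout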). To be noted: JHH-DIPG-1 viability, CellTiter-Glo ATP luminescence.
A short description of experiment [11]: viability loss in pontine glioma line – cell-based, SU-DIPG-XIII, MIPE5.0, CellTiter-Glo, qHTS, dose response (AID 1347064; cut-off not given, nearly all actives have AC50 up to about 23 µM;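 also: cells exposed to compound for 48 hours before the viability read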). The settings on record: CellTiter-Glo ATP luminescence.
The nature of experiment [12]: viability loss in pontine glioma line – cell-based, SU-DIPG-XXV, MIPE5.0, CellTiter-Glo, qHTS, dose response (AID 1347065; cut-off not given, nearly all actives have AC50 up to about 26 µM;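 also: cells exposed to compound for 48 hours before ATP readout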). To be noted: CellTiter-Glo ATP luminescence.
The nature of experiment [13]: growth inhibition of DIPG cells – cell-based, MIPE4.0 library, CellTiter-Glo luminescence, qHTS (AID 1347066; cut-off not given, nearly all actives have AC50 up to about 30 µM;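 also: cells exposed to compound for 48 hours before readout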). To be noted: SU-DIPG-VI viability, CellTiter-Glo ATP luminescence.
The nature of experiment [14]: JHH-DIPG-1 glioma cell viability, MIPE5.0 library, CellTiter-Glo luminescence, qHTS (AID 1347067; cut-off not given, nearly all actives have AC50 up to about 26 µM;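 also: cells exposed to compound for 48 hours before readout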). To be noted: JHH-DIPG-1 glioma viability, CellTiter-Glo ATP luminescence.
Experiment [15] in a line: growth inhibition of DIPG cells – cell-based, MIPE5.0 library, qHTS (AID 1347068; cut-off not given, nearly all actives have IC50 up to about 30 µM;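 also: cells exposed to compound for 48 hours before viability readout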). The settings on record: SU-DIPG-XXV viability.
Experiment [16] in a line: viability loss with induced miR-34 in A549 – imaging, A549 dox-inducible miR-34, nuclei and caspase counts, primary screen (AID 1347080;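 active = compounds whose cell count with miR-34 switched on is under 0.7 times the count with it off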). The settings on record: A549 miR-34 inducible, Hoechst nuclei count, 48 h.
Experiment [17] can be described thus: compounds altering HSF1 focus formation in cells – imaging, Selleck Cancer Library (AID 1347162; in the data active = plate-normalised HSF1 focus index below about 0.46). To be noted: human cells, HSF1 nuclear foci imaging, at 10 µM; SSMD: measured here: HSF1 foci SSMD mean; cell count: measured here: cell number; plate-normalised HSF1 focus index: stronger effect = lower value.
Experiment [18] can be described thus: galactose survival enhancers in mitochondrial complex I cybrids – cell-based, galactose medium, ATP luminescence, primary screen (AID 1645843;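 active = z-score of at least 1.8 in each of two replicates, scored against plate mean and spread of sample wells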;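 also: positive z means more ATP and so rescue of galactose-driven cybrid death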). The settings on record: complex I mutant cybrid cells, 72 h, stronger effect = higher value.
The mark [19] stands for this setting: measured here: epithelial PC-3E GFP cell survival.
[20] abbreviates: measured here: mesenchymal TEM4-18 mCherry cell survival.

Records with an inconclusive call do not appear. Active and inactive are the calls of the source.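 The calls were made as follows, unless noted: active = compounds killing one labelled cell type while sparing the other, by normalised counts and ratio limits, not self-fluorescent; inactive = the rest.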

Chain of Mitogen-activated protein kinase 7 (Homo sapiens) (Q13164 whole entry, looked up, the tested form may be a part): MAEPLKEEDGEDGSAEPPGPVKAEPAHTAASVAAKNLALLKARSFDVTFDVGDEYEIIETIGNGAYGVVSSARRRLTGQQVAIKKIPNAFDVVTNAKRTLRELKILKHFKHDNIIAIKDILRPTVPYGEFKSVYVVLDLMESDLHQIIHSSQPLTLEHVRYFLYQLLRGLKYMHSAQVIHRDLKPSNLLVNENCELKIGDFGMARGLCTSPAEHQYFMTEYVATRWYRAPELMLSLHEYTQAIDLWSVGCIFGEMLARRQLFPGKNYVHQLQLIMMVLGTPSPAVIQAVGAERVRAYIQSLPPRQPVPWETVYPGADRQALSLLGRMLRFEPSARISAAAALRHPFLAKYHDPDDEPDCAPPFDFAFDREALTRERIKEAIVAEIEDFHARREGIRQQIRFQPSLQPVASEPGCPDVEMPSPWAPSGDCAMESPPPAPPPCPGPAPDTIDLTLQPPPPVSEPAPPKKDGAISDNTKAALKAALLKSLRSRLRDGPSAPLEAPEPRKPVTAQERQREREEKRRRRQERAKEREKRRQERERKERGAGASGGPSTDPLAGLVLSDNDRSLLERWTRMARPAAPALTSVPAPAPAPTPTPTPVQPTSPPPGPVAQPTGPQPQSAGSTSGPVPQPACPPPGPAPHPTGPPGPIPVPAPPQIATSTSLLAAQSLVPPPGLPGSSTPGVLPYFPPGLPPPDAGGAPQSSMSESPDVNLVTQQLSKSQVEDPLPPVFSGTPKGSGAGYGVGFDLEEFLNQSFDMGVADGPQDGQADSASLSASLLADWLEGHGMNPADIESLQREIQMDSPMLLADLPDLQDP

Take `C=C(C)[C@H]1CC=C(C(=O)O)CC1`: in experiment [1], the inhibition worked out at 10.7%. The same molecule registered a score in experiment [2] of 0.26. Also, in experiment [3], the cytochrome c release ratio stood at 0.96. Moreover, in [4], the parasite load remaining was 101% (inactive) and the viability was 69.4%. Besides, the red/green cell ratio (normalised) in experiment [5] was 0.84 (inactive). Also, the normalised cell number in experiment [5] (setting [19]) was found to be 1.08. The normalised cell number in [5] (setting [20]) worked out at 0.92. In addition, the luciferase signal in [6] is 24 AU (inactive).
Take `C[C@@H]1CC[C@@]2(OC1)OC1CC3C4CC=C5C[C@@H](O)CC[C@]5(C)C4CC[C@]3(C)C1[C@@H]2C` (some centres undefined): in experiment [4], the parasite load remaining was 131% (inactive) and the viability was 91.4%. For the same molecule, the red/green cell ratio (normalised) in experiment [5] was 1.13 (inactive). Also, the normalised cell number in experiment [5] (setting [19]) stood at 1.02. In experiment [5] (setting [20]), the normalised cell number was 1.16.
For `COC1=CC(C)[C@@H]2C[C@H]3OC(=O)C[C@H]4C(C)=C(OC)C(=O)C([C@@]34C)[C@@]2(C)C1=O` (some centres undefined), the inhibition in [1] is 22.5%. Moreover, in [2], the score stood at 1.3. Further, the cytochrome c release ratio in [3] was found to be 0.85. Further, the red/green cell ratio (normalised) in experiment [5] is 0.78 (inactive). For the same molecule, the normalised cell number in experiment [5] (setting [19]) is 1.31; in [5] (setting [20]), 1.03.
For `O=C1C(Cl)=C(NCCN2CCOCC2)C(=O)c2ncccc21`, the remaining activity in experiment [7] is 118% (inactive). Besides, the AC50 in experiment [8] is 8.33 µM (active); in experiment [9] it was 6.62 µM (active); in experiment [10], 3.32 µM (active); in [11], 3.32 µM (active); in experiment [12] it was 6.61 µM (active); in [13] it was 2.64 µM (active). Moreover, the AC50 in experiment [14] was 4.68 µM (active). Besides, the IC50 in experiment [15] was 18.6 µM (active). Also, the fold change in [16] (stronger effect = lower value, cell number ratio, induced over uninduced) is 0.881 (inactive); in experiment [16] (measured here: relative caspase fold change +Dox/-Dox) it was 1.4. In addition, the cell count came to 1390 in experiment [16] (measured here: total cells with miR-34 induction, stronger effect = lower value); 1580 in experiment [16] (measured here: total cells without miR-34 induction); 6880 in experiment [17]. The SSMD in experiment [17] is 6.65. In [17], the plate-normalised HSF1 focus index was 1.4 (inactive). Also, the z-score in experiment [18] is -0.82 (inactive).
For the molecule `C/C=C(/C)C(=O)O[C@@H]1[C@H](OC(C)=O)[C@@]2(CO)C(CC1(C)C)C1=CCC3[C@@]4(C)CC[C@H](O[C@@H]5O[C@H](C(=O)O)[C@@H](O[C@@H]6O[C@H](CO)[C@@H](O)[C@H](O)[C@H]6O)[C@H](O)[C@H]5O[C@@H]5O[C@H](CO)[C@@H](O)[C@H](O)[C@H]5O)[C@](C)(CO)C4CC[C@@]3(C)[C@]1(C)C[C@H]2O` (some centres undefined), in experiment [4], the parasite load remaining was 66% (inactive). In [4], this molecule displayed a viability of 87.2%. Also, the red/green cell ratio (normalised) in experiment [5] is 0.77 (inactive). Besides, the normalised cell number is 1.1 in experiment [5] (setting [19]) and 0.85 in experiment [5] (setting [20]).
Regarding `COc1ccc(-c2cc(=O)c3c(O)cc(O[C@@H]4O[C@H](CO[C@H]5O[C@H](C)[C@@H](O)[C@H](O)[C@@H]5O)[C@@H](O)[C@H](O)[C@H]4O)cc3o2)cc1O`, the inhibition in experiment [1] stood at 25.9%. This molecule had a score in experiment [2] of 2.29. Further, in experiment [3], the cytochrome c release ratio came out at 0.94. Besides, in [4], the parasite load remaining was 42.5% (inactive) and the viability was 98.3%. Also, the red/green cell ratio (normalised) in [5] was 0.86 (inactive). This molecule gave a normalised cell number in experiment [5] (setting [19]) of 1.13. In experiment [5] (setting [20]), this molecule yielded a normalised cell number of 0.98.
With `CCCC(=O)Nc1ncnc2c1ncn2C1O[C@@H]2COP(=O)(O)O[C@H]2[C@H]1OC(=O)CCC` (some centres undefined), in [1], the inhibition was -71.1%. This molecule also showed a score in experiment [2] of 1.26. In [3], the cytochrome c release ratio came out at 0.87. In addition, in experiment [4], the parasite load remaining was 129% (inactive). In experiment [4], this molecule registered a viability of 95%. The red/green cell ratio (normalised) in experiment [5] is 0.94 (inactive). Moreover, the normalised cell number in experiment [5] (setting [19]) was determined as 0.93; in experiment [5] (setting [20]), 0.88.
`COc1ccc([C@@H]2CC(=O)c3c(O)cc(O[C@@H]4O[C@H](CO[C@H]5O[C@@H](C)[C@H](O)[C@@H](O)[C@H]5O)[C@@H](O)[C@H](O)[C@H]4O)cc3O2)cc1O`: the inhibition in experiment [1] was determined as 12.3%. The same molecule gave a score in experiment [2] of 1.13. For the same molecule, in experiment [3], the cytochrome c release ratio is 0.96. Further, the red/green cell ratio (normalised) in experiment [5] is 0.82 (inactive). Also, the normalised cell number was 0.99 in [5] (setting [19]) and 0.81 in experiment [5] (setting [20]).
With `C[C@@H]1O[C@@H](OC[C@H]2OC(Oc3c(-c4ccc(OCCO)c(OCCO)c4)oc4cc(OCCO)cc(O)c4c3=O)[C@H](O)[C@@H](O)[C@@H]2O)[C@H](O)[C@H](O)[C@H]1O` (some centres undefined), in experiment [4], the parasite load remaining is 141% (inactive). The same molecule had a viability in experiment [4] of 89.1%. Moreover, the red/green cell ratio (normalised) in experiment [5] is 0.94 (inactive). For the same molecule, the normalised cell number in experiment [5] (setting [19]) came out at 1.03; in [5] (setting [20]), 0.96.
